Shown are actives, neighbours in structure and some others; about 3% of the full set was active somewhere.
C2C12 statin: suppressors of simvastatin-induced myotoxicity in C2C12 myotubes; rescue of ATP level, % at 7.49 µM; 330,000 compounds, 0.78% hits; ATP luminescence, 48 h; scaled: DMSO 0, geranylgeraniol control 100;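 active = mean ATP rescue above about 67%, or every replicate alone reaching that limit, limit read from the data, passing the limit was not always enough; inconclusive = no clear call, values can overlap the other calls; inactive = mean under the limit and some replicate under it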;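 also: myotubes were challenged with 10 µM simvastatin during compound exposure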
Wnt act: activators of Wnt/beta-catenin signaling. 300,000 compounds, 1.2% hits. AID 743398. Wnt/beta-catenin reporter cell assay, activator, plate reader. activation, % at 9.35 µM; in the data active = activation above about 30%, passing the limit was not always enough; inconclusive = no clear call, values can overlap the other calls;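 also: 0% = neutral control wells and 100% = positive control wells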
MITF TRPM1 HTS: increases MITF-driven TRPM1 promoter luciferase signal; 300,000 compounds, 0.75% hits; activation, % at 12.5 µM; SK-MEL-5 TRPM1-promoter luciferase, 24 h; % of positive control, neutral wells = 0;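 active = mean activation of at least 80% with every replicate also reaching 80%; inconclusive = mean reaches 80% but some replicate falls short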;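 also: 0% = neutral control wells and 100% = parthenolide positive control wells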
esBAF inh: blocks esBAF chromatin remodeling in mouse ES cells | 350,000 compounds, 2% hits | reporter increase, % at 12.5 µM | AID 602393 | Bmi1-luciferase knock-in reporter, 24 h; 100% = twice the neutral-well signal; in the data active = activation above about 40%; inconclusive = no clear call, values can overlap the other calls;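 also: 0% = median of the plate's neutral control wells and 100% = double that signal; a rise in the Bmi1 reporter signal indicates esBAF inhibition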
* hit, by the source's call; ? = inconclusive; / = no result given; ! = a repeat was not active.

SMILES	C2C12 statin	Wnt act	MITF TRPM1 HTS	esBAF inh
O=c1cc(-c2ccccc2)oc2ccc(O)cc12	5.4	59.5*	57.1	30.9
O=C(Nc1nnc(SCc2ccc(Cl)cc2)s1)C1CC(=O)N(Cc2ccccc2)C1 (centres undefined)	2.3	34.0*	3.8	-13.6
Cc1nn(C(=O)c2cccnc2)c(C)c1Sc1ccc(Br)cc1	74.9*	/	14.3	7.9
COc1ccc(NC(=O)N(C)C[C@@H]2OCCCC[C@@H](C)Oc3ccc(NC(=O)Nc4ccc(F)cc4)cc3C(=O)N([C@H](C)CO)C[C@H]2C)cc1	/	/	/	5.7
CCN1CCN(CC(O)COC(C)C)CC1 (centres undefined)	8.5	/	6.0	-1.7
C[C@@H]1CN([C@@H](C)CO)C(=O)c2cc(C#Cc3ccncc3)cnc2O[C@H]1CN(C)C(=O)CN(C)C	20.6	/	/	-1.6
COc1ccc(CN(C)C[C@@H]2Oc3ccc(NC(=O)CCC(F)(F)F)cc3CC(=O)N([C@H](C)CO)C[C@@H]2C)cc1	8.5	/	/	-2.9
Cc1ccccc1S(=O)(=O)N1CC[C@@H]2[C@H](CO)Nc3ccc(C#Cc4ccccc4)cc3[C@@H]21	-11.4	/	/	1.5
Cc1noc(C)c1S(=O)(=O)Nc1ccc2c(c1)CC(=O)N([C@H](C)CO)C[C@H](C)[C@H](CN(C)Cc1ccc(Cl)c(Cl)c1)O2	-2.0	/	/	2.1
NC12CC3CC(C1)CC(CC(=O)O)(C3)C2	-6.3	-11.4	2.6	0.9
O=C(C[C@@H]1CC[C@@H]2[C@H](COC[C@H](O)CN2Cc2cc(F)cc(F)c2)O1)NCc1cccc(F)c1	9.9	/	/	-1.5
COc1ccccc1CN1CC[C@@H]2[C@H]1c1cc(C3=CCCCC3)ccc1N[C@@H]2CO	-4.6	/	/	-0.2
C[C@H](CO)N1C[C@H](C)[C@@H](CN(C)S(=O)(=O)c2ccc(Cl)cc2)Oc2ccc(NC(=O)CCC(F)(F)F)cc2C1=O	-23.1	/	/	-5.4
O=Cc1c(OCc2ccccc2)ccc2ccccc12	-1.2	-8.2	63.8	100.5*
c1csc(-c2cnc3ccccc3n2)c1	/	55.3*	/	/
CCCCN1CC(O)=C(c2nc3ccccc3[nH]2)C1=N	-37.9	22.4	65.4	58.5*
CC(=O)Nc1ccc(S(=O)(=O)Nc2nc3ccccc3nc2Sc2nncn2C)cc1	-2.3	14.5	-7.7	44.3*
O=C(NCC[C@@H]1CC[C@H](NC(=O)Nc2cc(F)ccc2F)[C@@H](CO)O1)Nc1ccc(F)cc1	2.0	/	/	3.0
COc1ccccc1/C=C/C=C1\Oc2c(ccc(O)c2CN(C)C)C1=O	25.5	4.1	-10.0	14.5
O=C(C[C@H]1C[C@H]2c3cc(NC(=O)CC4CC4)ccc3O[C@H]2[C@@H](CO)O1)NCc1ccncc1	-9.2	/	/	1.1
COc1cccc(Nc2ncnc3ccccc23)c1	1.4	/	?	58.1*
COCCN1CCN(C(=O)c2cc(COc3ccc(Cl)cc3OC)on2)CC1	-5.5	35.7*	79.2	?
Cc1cc(O)c(C(=O)/C=C/c2ccc(C(C)C)cc2)c(=O)o1	7.9	39.3*	8.9	24.0
O=C(C[C@@H]1C=C[C@H](NC(=O)Nc2ccc(F)cc2)[C@H](CO)O1)NCc1cccc(F)c1	2.9	/	/	5.8
COc1ccc(NC(=O)N(C)C[C@H]2Oc3ncc(C#C[C@@H](C)O)cc3C(=O)N([C@@H](C)CO)C[C@@H]2C)cc1	-6.4	/	/	6.4
SMILES	C2C12 statin	Wnt act	MITF TRPM1 HTS	esBAF inh
CCCN1[C@@H]2c3ccc(-c4ccc(C(=O)N(C)C)cc4)c(=O)n3C[C@@H]2[C@@H](CO)[C@@H]1C(=O)NCC	-7.2	/	/	-0.5
C[C@@H]1CCCCO[C@@H](CN(C)C(=O)Nc2ccccc2)[C@@H](C)CN([C@@H](C)CO)C(=O)c2cc(NS(=O)(=O)c3ccc(Cl)cc3)ccc2O1	/	/	/	1.2
COc1ccc(NC(=O)CN(C)S(=O)(=O)c2ccc(Br)s2)cc1	58.1	-0.8	-5.4	5.6
COc1ccc(NC(=O)N(C)C[C@@H]2OCCCC[C@H](C)Oc3ccc(NS(=O)(=O)c4cn(C)cn4)cc3C(=O)N([C@H](C)CO)C[C@H]2C)cc1	/	/	/	1.7
COc1ccc(/C=C(/C#N)c2cccnc2)cc1OC	6.2	-4.3	7.0	5.1
COc1ccc(NC(=O)Nc2cccc3c2O[C@@H](CN(C)S(=O)(=O)c2cn(C)cn2)[C@@H](C)CN([C@@H](C)CO)C3=O)cc1	/	/	/	-5.5
COc1ccc(CCN2C(=O)C3C(C2=O)C2C=CC3C23CC3)cc1OC (centres undefined)	118.4*	-0.7	6.7	24.1
Cc1nc(Nc2ccccc2C(F)(F)F)sc1C(=O)N(C)C	-4.1	16.2	55.4	48.6*
C[C@H](CO)N1C[C@H](C)[C@H](CN(C)S(=O)(=O)c2ccc(F)cc2)Oc2ncc(C#Cc3ccccc3)cc2C1=O	60.6	/	/	/
O=C(O)C[C@@H]1CC[C@@H](NC(=O)Nc2ccccc2)[C@H](CO)O1	7.0	/	/	-1.3
COc1ccc(Br)cc1/C=N/Nc1cccc(C(=O)O)c1	/	0.3	11.8	/
CC(=O)c1c(C)[nH]c(C(=O)COC(=O)Cc2ccccc2F)c1C	-8.1	26.4	/	56.0*
CNC[C@H]1Oc2cc(-c3cccc(C(=O)N(C)C)c3)ccc2S(=O)(=O)N([C@@H](C)CO)C[C@H]1C	-0.5	/	/	-1.9
CCOc1ccc(-c2noc(-c3ccncc3)n2)cc1OCC	/	2.5	/	10.5
Cn1nnc2cc(C(=O)Nc3ccc(Cl)cc3)ccc21	/	15.4	52.6	/
COC(=O)c1cc(C#N)c(Oc2cccc(C)c2C)nc1C	29.8	0.8	8.1	6.2
O=C(Nc1ccccc1F)N[C@H]1CC[C@@H](CCNS(=O)(=O)c2ccccc2)O[C@@H]1CO	2.3	/	/	0.2
CO[C@H]1CC[C@H]2CCOc3ccc(C#N)cc3C(=O)N(C)C[C@H](OC)[C@@H](C)C(=O)N(C)C[C@@H]1O2	-4.2	/	/	0.2
COc1ccc(NC(=O)COc2ccc(Br)cc2)c(OC)c1	10.8	5.5	20.5	15.5
O=C1/C(=C/Nc2cccc([N+](=O)[O-])c2)CCc2ccccc21	/	90.3*	38.9	/
Cc1cc(C(=O)NC(=S)Nc2cccc(NC(=O)C(C)C)c2)ccc1[N+](=O)[O-]	-4.9	10.5	22.8	49.4*
Cc1sc2nc3ccc(N4CCCCC4)nn3c(=O)c2c1C	112.9*	-1.6	121.0*	-4.9
Nc1ncnc2c1nc(N1CCCCC1)n2[C@@H]1O[C@H](CO)[C@@H](O)[C@H]1O	100.8*	0.9	3.4	-0.9
C[C@@H]1CCCCO[C@@H](CN(C)C(=O)c2ccccc2)[C@H](C)CN([C@H](C)CO)C(=O)c2cc(NS(=O)(=O)c3cn(C)cn3)ccc2O1	/	/	/	2.7
CCOC(=O)c1cccc(NC(=O)c2cccs2)c1	4.3	/	31.4	14.7
SMILES	C2C12 statin	Wnt act	MITF TRPM1 HTS	esBAF inh
CC(C)(C)C1CCc2c(sc(NC(=O)c3ccco3)c2C(N)=O)C1 (centres undefined)	-42.2	/	77.4	11.6
COc1ccc(-c2cc(C(=O)Nc3cc(OC)cc(C(=O)Nc4cccc(C(F)(F)F)c4)c3)[nH]n2)cc1	-32.4	-1.8	9.4	48.0*!
COc1cccc(NC(=O)Nc2ccc3c(c2)nnn3C)c1	/	15.6	107.3*	48.4*
COCCN1CCN(c2c(C)c(C)nc3cc(-c4cccc(OC)c4)nn23)CC1	-21.7	28.8	-3.7	51.7*
N#C/C(=C\c1ccccc1O)C(=O)Nc1cccnc1	-4.7	35.7*	93.9*	40.9
CC1SCC(=NOCc2ccccc2)CS1 (centres undefined)	/	48.5*	/	/
COc1ccc(Cc2c(-c3cccc(Cl)c3)nc3ccc(C)cn23)c(C)c1	-15.1	17.7	/	56.3*

From PubChem BioAssay
